# Several values for one entry are separate records, joined by “and”; a condition that tells them apart may be missing. Identical values can stand only once. Some structures have more than one record in an assay (separate samples or runs), and their calls can disagree. Activity calls are given as the source filed them. Where a call stands in place of a potency, no number is given. Unless noted, calls follow the shape of the dose curve; as a rule, active = well fitted curve in the direction sought with a large enough effect in the repeat runs; inconclusive = weak or mixed curves; inactive = no such curve, though single readings can be large; an effect the other way counts as inactive or inconclusive.
# How the values were obtained:
# [1] = qHTS assay for identifying genotoxic compounds that show differential cytotoxicity against isogenic chicken DT40 cell lines with known DNA damage response pathways - wild type cell line (AID 743012); also: nearly all actives have a fitted effect of over 60% in size; also: potency is read from the fitted curve at half-maximal effect
# Method in brief: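 Viability of DNA repair-proficient chicken DT40 cells was assessed by CellTiter-Glo luminescence following 40 h compound exposure at 37 C/5% CO2.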
# [2] = qHTS assay for identifying genotoxic compounds that show differential cytotoxicity against isogenic chicken DT40 cell lines with known DNA damage response pathways - Rev3 mutant cell line (AID 743014); also: nearly all actives have a fitted effect of over 55% in size; also: potency is read from the fitted curve at half-maximal effect
# [3] = qHTS assay for identifying genotoxic compounds that show differential cytotoxicity against isogenic chicken DT40 cell lines with known DNA damage response pathways - Rad54/Ku70 mutant cell line (AID 743015); also: nearly all actives have a fitted effect of over 60% in size; also: potency is read from the fitted curve at half-maximal effect
# [4] = qHTS assay to identify small molecule antagonists of the androgen receptor (AR) signaling pathway - cell viability counter screen (AID 743033; also: nearly all actives have a fitted effect of over 45% in size)
# [5] = qHTS assay to identify small molecule antagonists of the androgen receptor (AR) signaling pathway using the MDA cell line - cell viability counter screen (AID 743041; also: nearly all actives have a fitted effect of over 45% in size; also: potency is read from the fitted curve at half-maximal effect)
# Method in brief: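 Viability read by CellTiter-Fluor fluorescence in the same wells as the antagonist screen, added after 15.5 h of a 16 h, 37C exposure. Human breast carcinoma MDA-kb2 AR-luc cells, compounds co-dosed with agonist R1881.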
# [6] = biological target: Estrogen receptor (Homo sapiens) (UniProt P03372); test: qHTS assay to identify small molecule antagonists of the estrogen receptor alpha (ER-alpha) signaling pathway (AID 743069; active = well fitted curve in the direction sought with a large enough effect in the signal ratio in the repeat runs, not every such curve was filed as active; inconclusive = weak or mixed curves, or effect the other way; inactive = no such curve, though single readings can be large or run the other way; the % refers to the signal ratio)
# Estrogen receptor (Homo sapiens), sequence (P03372 whole entry, looked up): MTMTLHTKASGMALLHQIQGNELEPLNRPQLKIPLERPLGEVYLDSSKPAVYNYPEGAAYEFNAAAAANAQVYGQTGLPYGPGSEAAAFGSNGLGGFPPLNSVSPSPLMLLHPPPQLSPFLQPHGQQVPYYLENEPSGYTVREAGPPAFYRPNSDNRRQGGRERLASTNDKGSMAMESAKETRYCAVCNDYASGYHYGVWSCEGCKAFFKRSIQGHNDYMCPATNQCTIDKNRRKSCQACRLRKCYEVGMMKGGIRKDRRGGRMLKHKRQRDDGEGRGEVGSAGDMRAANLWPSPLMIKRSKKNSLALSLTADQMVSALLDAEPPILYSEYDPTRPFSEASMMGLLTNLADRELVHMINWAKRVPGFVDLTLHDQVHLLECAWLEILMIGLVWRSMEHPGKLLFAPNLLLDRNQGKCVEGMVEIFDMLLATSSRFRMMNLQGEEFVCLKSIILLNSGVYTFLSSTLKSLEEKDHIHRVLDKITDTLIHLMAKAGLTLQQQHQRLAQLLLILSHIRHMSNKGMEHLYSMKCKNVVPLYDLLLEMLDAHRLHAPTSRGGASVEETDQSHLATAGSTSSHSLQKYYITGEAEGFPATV
# Method in brief: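 Antagonist mode: compounds in DMSO were co-added with 17beta-estradiol to ER-alpha-bla HEK293 cells (2% charcoal-stripped serum) and left 18 h at 37C. Reporter inhibition was measured as FRET fluorescence after 2 h LiveBLAzer substrate at room temperature.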
# [7] = qHTS assay to identify small molecule antagonists of the estrogen receptor alpha (ER-alpha) signaling pathway - cell viability counter screen (AID 743074; calls by dose curve;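 also: HEK293 cells carrying ER-alpha-UAS-bla reporter stimulated with 17beta-estradiol; nearly all actives have a fitted effect of over 45% in size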)
# [8] = biological target: Estrogen receptor (Homo sapiens) (UniProt P03372); test: qHTS assay to identify small molecule agonists of the estrogen receptor alpha (ER-alpha) signaling pathway (AID 743075; calls by dose curve;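 also: HEK293 GripTite cells with ER-alpha and UAS-driven beta-lactamase reporter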; also: potency is read from the fitted curve at half-maximal effect)
# [9] = biological target: Estrogen receptor (Homo sapiens) (UniProt P03372); test: qHTS assay to identify small molecule agonists of the estrogen receptor alpha (ER-alpha) signaling pathway using the BG1 cell line (AID 743079); also: nearly all actives have a fitted effect of over 20% in size; also: potency is read from the fitted curve at half-maximal effect
# [10] = qHTS assay to identify small molecule antagonists of the estrogen receptor alpha (ER-alpha) signaling pathway using the BG1 cell line (AID 743080; calls by dose curve;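 also: BG1 cells stimulated with 17beta-estradiol alongside compound; series mostly up to about 70 µM; nearly all actives have a fitted effect of over 25% in size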)
# Method in brief: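 BG1-Luc-4E2 cells (endogenous full-length ER-alpha, stable 4×ERE-luciferase) were starved 5 days in phenol-red-free medium with 10% charcoal-stripped FBS, plated 24 h, then given compound plus 17beta-estradiol for 21.5 h at 37 C; ONE-Glo luminescence read after 30 min.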
# [11] = qHTS assay to identify small molecule antagonists of the estrogen receptor alpha (ER-alpha) signaling pathway using the BG1 cell line - cell viability counter screen (AID 743081);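 also: compound given together with 17beta-estradiol as the ER stimulus; nearly all actives have a fitted effect of over 45% in size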; also: potency is read from the fitted curve at half-maximal effect
# Aromatase (Homo sapiens) = Aromatase (Homo sapiens) (UniProt P11511); test: qHTS assay to identify aromatase inhibitors (AID 743083); also: nearly all actives have a fitted effect of over 55% in size; also: potency is read from the fitted curve at half-maximal effect
# Aromatase (Homo sapiens), sequence (P11511 whole entry, looked up): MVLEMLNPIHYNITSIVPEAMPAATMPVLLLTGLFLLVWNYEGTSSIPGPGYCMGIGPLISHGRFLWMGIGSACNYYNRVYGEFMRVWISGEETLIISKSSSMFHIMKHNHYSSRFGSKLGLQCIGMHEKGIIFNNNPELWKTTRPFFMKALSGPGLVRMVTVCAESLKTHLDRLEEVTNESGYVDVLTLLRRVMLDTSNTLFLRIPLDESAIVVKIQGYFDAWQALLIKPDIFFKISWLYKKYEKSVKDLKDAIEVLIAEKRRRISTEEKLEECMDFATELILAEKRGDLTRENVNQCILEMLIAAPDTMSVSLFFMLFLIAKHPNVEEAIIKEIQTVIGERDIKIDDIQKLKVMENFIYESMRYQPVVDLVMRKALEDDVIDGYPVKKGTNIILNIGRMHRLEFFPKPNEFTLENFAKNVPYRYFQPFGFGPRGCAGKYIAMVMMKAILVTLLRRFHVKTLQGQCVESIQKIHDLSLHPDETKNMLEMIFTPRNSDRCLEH
# [12] = qHTS assay to identify small molecule antagonists of the glucocorticoid receptor (GR) signaling pathway - cell viability counter screen (AID 720693); also: nearly all actives have a fitted effect of over 55% in size
# [13] = qHTS assay to identify small molecule antagonists of the thyroid receptor (TR) signaling pathway (AID 743065); also: nearly all actives have a fitted effect of over 55% in size; also: potency is read from the fitted curve at half-maximal effect
# Method in brief: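 Antagonism measured as loss of luciferase signal in GH3 cells stably carrying a TRE-luciferase reporter, co-treated with compound and T3 (1 nM final) for 23.5 h at 37 C. Viability was read in the same well by CellTiter-Fluor.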
# [14] = tested on: thyroid hormone receptor (rat, GH3 cells); test: qHTS assay to identify small molecule agonists of the thyroid receptor (TR) signaling pathway (AID 743066; calls by dose curve; also: potency is read from the fitted curve at half-maximal effect)
# [15] = qHTS assay to identify small molecule antagonists of the thyroid receptor (TR) signaling pathway - cell viability counter screen (AID 743064); also: nearly all actives have a fitted effect of over 50% in size; also: potency is read from the fitted curve at half-maximal effect
# Method in brief: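 In rat pituitary GH3.TRE-Luc reporter cells co-exposed to compound and 1 nM T3 for 23.5 h, cytotoxicity was assessed with CellTiter-Fluor in the same wells, read by fluorescence.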
# [16] = biological target: Androgen receptor (Homo sapiens) (UniProt P10275); test: qHTS assay to identify small molecule antagonists of the androgen receptor (AR) signaling pathway (AID 743035; active = well fitted inhibition curve with a large enough effect in the signal ratio in the repeat runs, not every such curve was filed as active; inconclusive = weak or mixed curves, or effect the other way; inactive = no such curve, though single readings can be large or run the other way; the % refers to the signal ratio; also: potency is read from the fitted curve at half-maximal effect)
# Androgen receptor (Homo sapiens), sequence (P10275 whole entry, looked up): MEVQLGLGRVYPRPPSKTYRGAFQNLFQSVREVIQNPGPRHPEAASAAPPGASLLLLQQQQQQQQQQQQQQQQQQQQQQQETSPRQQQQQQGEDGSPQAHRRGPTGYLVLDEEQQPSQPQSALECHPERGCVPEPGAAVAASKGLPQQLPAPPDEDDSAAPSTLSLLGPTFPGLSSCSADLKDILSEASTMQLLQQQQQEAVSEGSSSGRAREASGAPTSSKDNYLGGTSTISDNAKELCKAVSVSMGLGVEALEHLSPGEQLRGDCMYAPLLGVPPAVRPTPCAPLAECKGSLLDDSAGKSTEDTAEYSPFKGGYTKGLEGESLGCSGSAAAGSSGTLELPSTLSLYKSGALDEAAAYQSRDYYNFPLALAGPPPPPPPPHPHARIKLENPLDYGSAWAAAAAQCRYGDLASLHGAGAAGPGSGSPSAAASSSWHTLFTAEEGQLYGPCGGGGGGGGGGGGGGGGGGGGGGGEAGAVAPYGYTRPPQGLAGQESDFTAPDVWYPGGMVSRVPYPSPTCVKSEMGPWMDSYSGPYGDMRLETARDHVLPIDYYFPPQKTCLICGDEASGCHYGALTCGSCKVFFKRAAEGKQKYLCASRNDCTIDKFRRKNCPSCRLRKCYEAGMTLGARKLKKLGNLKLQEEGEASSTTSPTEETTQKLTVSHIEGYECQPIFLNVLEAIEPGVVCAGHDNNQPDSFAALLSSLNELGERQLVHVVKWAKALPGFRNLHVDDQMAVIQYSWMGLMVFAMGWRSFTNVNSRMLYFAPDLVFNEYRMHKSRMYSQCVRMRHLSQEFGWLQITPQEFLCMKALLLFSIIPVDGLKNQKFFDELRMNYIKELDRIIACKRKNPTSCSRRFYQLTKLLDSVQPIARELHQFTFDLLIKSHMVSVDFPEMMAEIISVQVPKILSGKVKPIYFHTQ
# Method in brief: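 Reporter HEK293 cells were exposed to compounds and R1881 overnight (16 h, 37C); beta-lactamase activity was then quantified by FRET fluorescence.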
# [17] = biological target: Androgen receptor (Homo sapiens) (UniProt P10275); test: qHTS assay to identify small molecule agonists of the androgen receptor (AR) signaling pathway (AID 743036; active = well fitted activation curve with a large enough effect in the signal ratio in the repeat runs, with a control signal flat, not every such curve was filed as active; inconclusive = weak or mixed curves, or effect the other way; inactive = no such curve, though single readings can be large or run the other way; the % refers to the signal ratio)
# Method in brief: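 Cell-based FRET reporter assay: HEK293 line with a UAS-beta-lactamase construct, compounds added in DMSO, 16 h exposure at 37C, then 2 h substrate step at room temperature and fluorescence intensity read.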
# [18] = biological target: Androgen receptor (Homo sapiens) (UniProt P10275); test: qHTS assay to identify small molecule agonists of the androgen receptor (AR) signaling pathway using the MDA cell line (AID 743040; also: nearly all actives have a fitted effect of over 20% in size)
# Method in brief: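 Luciferase agonist assay: 16 h compound exposure at 37C without CO2 in MDA-kb2 AR-luc cells, whose MMTV promoter responds to both AR and GR. Luminescence measured after 30 min room-temperature incubation with ONE-Glo.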
# [19] = biological target: Androgen receptor (Homo sapiens) (UniProt P10275); test: qHTS assay to identify small molecule antagonists of the androgen receptor (AR) signaling pathway using the MDA cell line (AID 743042)
# Method in brief: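 Antagonist mode: compounds plus R1881 agonist added to MDA-kb2 AR-luc cells, incubated 16 h at 37C. Luciferase reporter luminescence quantified, with multiplexed CellTiter-Fluor readout for cell viability.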
Compound,Potency [1],Potency [2],Potency [3],Potency [4],Potency [5],Potency [6],Potency [7],Potency [8],Potency [9],Potency [10],Potency [11],Potency (Aromatase (Homo sapiens)),Potency [12],Potency [13],Potency [14],Potency [15],Potency [16],outcome [17],Potency [18],Potency [19]
Nc1ncnc2nc[nH]c12,inactive,inactive,inactive,inactive,inactive,inactive,inactive,inactive,inactive,inactive,inactive,inactive,,,,,,,,
O=[N+]([O-])c1ccc2c(c1)Cc1ccccc1-2,inactive,inactive,inactive,inactive,inactive,inactive,inactive,inactive,13.7 µM (active),inactive,inactive,inactive,inactive,inactive,inactive,,,,,
CCC(C)CO (centres undefined),inactive,inactive,inactive,inactive,inactive,inactive,inactive,inactive,inactive,inactive,inactive,inactive,inactive,inactive,inactive,,,,,
O=C1OC2(c3cc(Br)c(O)c(Br)c3Oc3c2cc(Br)c(O)c3Br)c2c(Cl)c(Cl)c(Cl)c(Cl)c21,,inactive,inactive,inactive,4.33 µM (active) and 37.1 µM (active),inactive,,inactive,inactive,,8.64 µM (active) and 18.6 µM (active),inactive,,54.5 µM (active) and 41.6 µM (active),inactive,24.4 µM (active) and 41.6 µM (active),,,,
Nc1ncn([C@@H]2O[C@H](CO)[C@@H](O)[C@H]2O)c(=O)n1,1.88 µM (active) and 1.54 µM (active),1.88 µM (active) and 1.22 µM (active),841 nM (active) and 386 nM (active),,inactive,,inactive,inactive,inactive,inactive,inactive,13.3 µM (active) and 8.63 µM (active),,7.5 µM (active) and 9.69 µM (active),inactive,5.31 µM (active) and 9.69 µM (active),3.38 µM (active) and 1.1 µM (active),inactive,inactive,5.96 µM (active) and 2.73 µM (active)
O=C(c1ccccc1)c1ccc(O)cc1O,inactive,inactive,,inactive,inactive,inactive,,19.9 µM [inconclusive] (active) and 38.9 µM [inconclusive] (active),9.88 µM (active) and 9.69 µM (active),,inactive,inactive,inactive,inactive,inactive and 30.6 µM (active),inactive,,,,

# Reference: PubChem BioAssay (Tox21)
